Data on 75 molecules can be found in the antibiotic and cytotoxicity screens of Wong et al. (2023).

SMILES strings stand for the structures. In all, about 39,000 compounds went through this assay and about 3,300 (8.5%) were called active. Only a selection was taken, and actives are over-represented in it overall.

The test system of this experiment is HepG2. Kind of experiment: cytotoxicity call (relative viability < 0.9). The note with it: 10 µM.
On to `COc1cccc(S(=O)(=O)N(C)C[C@@H]2OCc3cn(nn3)CCCC(=O)N([C@@H](C)CO)C[C@@H]2C)c1`, for which the cytotoxicity call was “inactive”. Under `C[C@H]1CN([C@@H](C)CO)S(=O)(=O)c2ccc(Br)cc2O[C@@H]1CN(C)C(=O)c1cnccn1` stands “inactive”; under `C[C@@H]1CN([C@@H](C)CO)C(=O)c2cccc(NS(=O)(=O)c3ccccc3)c2O[C@H]1CN(C)Cc1ccc(-c2ccccc2)cc1`, “inactive”. With `C[C@H](CO)N1C[C@H](C)[C@H](CN(C)C(=O)Nc2ccc(C(C)(C)C)cc2)OCc2cnnn2CCCC1=O`, the cytotoxicity call is “inactive”. Under `O=C(C[C@@H]1CC[C@H]2[C@@H](COC[C@@H](O)CN2C(=O)c2ccc(F)cc2)O1)NCCCN1CCOCC1` stands “inactive”. Under `Nc1cc(-c2ccccc2)ccc1O` stands “inactive”. Under `C[C@@H]1CN([C@@H](C)CO)S(=O)(=O)c2ccc(C3=CCCCC3)cc2O[C@H]1CN(C)C(=O)C1CCOCC1` stands “inactive”; under `C[C@H](CO)N1C[C@H](C)[C@H](CN(C)Cc2ccc3c(c2)OCO3)Oc2ccc(NC(=O)C3CC3)cc2C1=O`, “inactive”; under `COc1ccc(NC(=O)Nc2ccc3c(c2)CC(=O)N([C@@H](C)CO)C[C@@H](C)[C@H](CN(C)S(=O)(=O)c2cn(C)cn2)O3)cc1`, “inactive”. Take `CN1CCN(C2=Nc3cc(Cl)ccc3Nc3ccccc32)CC1`: the cytotoxicity call is “inactive”.

For the molecule `COc1ccc2[nH]c3c(-c4cccc5ccccc45)nccc3c2c1`, the cytotoxicity call is “inactive”. Under `C[C@@H]1CCCCO[C@@H](CN(C)S(C)(=O)=O)[C@H](C)CN([C@@H](C)CO)C(=O)c2cc(N(C)C)ccc2O1` stands “inactive”; under `O=C(N[C@H](c1ccc(F)cc1)c1ccc2ccccc2n1)C1CCN(Cc2cccc(C(F)(F)F)c2)CC1`, “active”. With `Cc1ccc(S[C@]2(C(=O)NCC(C)C)CC(=O)N(Cc3cc(C(F)(F)F)cc(C(F)(F)F)c3)[C@@H]2c2ccc(CO)cc2I)cc1`, the cytotoxicity call is “inactive”. For `Cc1ccc(S(=O)(=O)Nc2ccc3c(c2)C(=O)N([C@H](C)CO)C[C@@H](C)[C@H](CN(C)Cc2ccc(-c4ccccc4)cc2)O3)cc1`, the cytotoxicity call was “inactive”. Under `Cc1ccc(S(=O)(=O)Nc2ccc3c(c2)C(=O)N([C@@H](C)CO)C[C@@H](C)[C@@H](CN(C)Cc2ccc(C(=O)O)cc2)OCCCC[C@@H](C)O3)cc1` stands “inactive”; under `C[C@@H]1CCCCO[C@@H](CN(C)C(=O)NC2CCCCC2)[C@@H](C)CN([C@H](C)CO)C(=O)c2cc(NC(=O)c3ccncc3)ccc2O1`, “inactive”. For the molecule `COc1cc(/C=C/C(=O)O[C@H]2CC[C@]34C[C@]35CC[C@]3(C)[C@@H]([C@@H](C)CCC=C(C)C)CC[C@@]3(C)[C@@H]5CC[C@@H]4C2(C)C)ccc1O`, the cytotoxicity call was “inactive”. Regarding `C[C@H]1CN([C@@H](C)CO)C(=O)c2cc(NC(=O)Nc3cccc4ccccc34)ccc2O[C@@H]1CN(C)C(=O)Nc1ccc(F)cc1`, the cytotoxicity call was “inactive”. Under `Cc1ccc(S(=O)(=O)Nc2ccc3c(c2)C(=O)N([C@H](C)CO)C[C@H](C)[C@H](CN(C)Cc2ccc(Cl)c(Cl)c2)OCCCC[C@@H](C)O3)cc1` stands “active”. The result for `COc1ccc(S(=O)(=O)N(C)C[C@H]2OCCCC[C@H](C)Oc3ccc(NC(=O)Nc4ccc(C(F)(F)F)cc4)cc3C(=O)N([C@H](C)CO)C[C@H]2C)cc1` reads “inactive”; that for `C[C@H](CO)N1C[C@H](C)[C@@H](CN(C)S(=O)(=O)c2ccccc2)Oc2ccc(NC(=O)CCN3CCOCC3)cc2CC1=O`, “inactive”; that for `C[C@@H]1CN([C@@H](C)CO)C(=O)c2cc(NC(=O)Cn3cnnn3)ccc2O[C@@H]1CN(C)S(=O)(=O)c1ccc(F)cc1`, “inactive”.

Take `C[C@@H]1CN([C@H](C)CO)C(=O)c2cc(NC(=O)Nc3ccc(F)cc3)ccc2O[C@@H](C)CCCCO[C@@H]1CN(C)CC1CCCCC1`: the cytotoxicity call was “active”. As to `C[C@@H]1CCCCO[C@H](CN(C)S(=O)(=O)c2ccc(Cl)cc2)[C@@H](C)CN([C@@H](C)CO)C(=O)c2cc(NS(=O)(=O)c3ccc(Cl)cc3)ccc2O1`, the cytotoxicity call is “inactive”. Consider `CC=C(C)C(=O)O[C@H]1[C@H](OC(C)=O)[C@]2(CO)[C@H](O)C[C@]3(C)C(=CC[C@@H]4[C@@]5(C)CC[C@H](O[C@@H]6O[C@H](C(=O)O)[C@@H](O[C@@H]7O[C@H](CO)[C@@H](O)[C@H](O)[C@H]7O)[C@H](O)[C@H]6O[C@@H]6O[C@H](CO)[C@@H](O)[C@H](O)[C@H]6O)[C@](C)(CO)[C@@H]5CC[C@]43C)[C@@H]2CC1(C)C`, for which the cytotoxicity call is “active”. Under `C[C@@H]1CCCCO[C@@H](CN(C)S(=O)(=O)c2ccccc2)[C@@H](C)CN([C@@H](C)CO)C(=O)c2cc(NC(=O)Nc3ccc4c(c3)OCO4)ccc2O1` stands “inactive”; under `CCCNC(=O)N[C@@H]1CC[C@@H](CC(=O)N2CCN(C)CC2)O[C@@H]1CO`, “inactive”; under `NCC[C@H]1CC[C@@H](NC(=O)C2CCCC2)[C@@H](CO)O1`, “inactive”. Take `Cc1noc(C)c1S(=O)(=O)N(C)C[C@@H]1Oc2ccc(NS(=O)(=O)c3cccs3)cc2CC(=O)N([C@H](C)CO)C[C@@H]1C`: the cytotoxicity call was “inactive”. Under `Cc1nc2ccccc2n1Cc1ccc(Cl)cc1` stands “active”. Under `COc1cccc(S(=O)(=O)N[C@H]2C=C[C@H](CC(=O)NC3CCC3)O[C@@H]2CO)c1` stands “inactive”; under `CCOc1ccc([C@@H](C)N)cc1OCC`, “inactive”; under `CN(C)CCCNC(=O)[C@@]1(Cc2ccccc2I)c2ccccc2C(=O)N(C2CCCCC2)[C@H]1c1ccc(CO)cc1`, “active”. The result for `C[C@@H]1CCCCO[C@@H](CN(C)C(=O)NC2CCCCC2)[C@H](C)CN([C@H](C)CO)C(=O)c2cc(NS(=O)(=O)c3ccc(Cl)cc3)ccc2O1` reads “inactive”. `COCCCCC(=NOCCN)c1ccc(C(F)(F)F)cc1.O=C(O)C=CC(=O)O`: the cytotoxicity call was “active”.

As to `C[C@@H]1CCCCO[C@@H](CN(C)CC2CCCCC2)[C@H](C)CN([C@H](C)CO)C(=O)c2cc(NC(=O)Nc3cccc4ccccc34)ccc2O1`, the cytotoxicity call is “active”. On to `Oc1c(I)cc(Cl)c2cccnc12`, for which the cytotoxicity call was “active”.

Regarding `CCN(CC)CCNC(=O)c1cc(Br)c(N)cc1OC`, the cytotoxicity call was “inactive”.

Turning to `C[C@H](CO)N1C[C@H](C)[C@H](CN(C)S(C)(=O)=O)Oc2ncc(C#Cc3ccc(C(F)(F)F)cc3)cc2C1=O`, the cytotoxicity call is “inactive”. `CN(C)CCCC[C@@H]1NC(=O)[C@H]2C[C@@H](C(=O)NCCCCCNC(=O)CS)[C@@H](c3ccc(O)cc3)N2C1=O`: the cytotoxicity call is “inactive”. As for `O=C(C[C@@H]1CC=CCCC(=O)OC[C@H](Cc2c[nH]c3ccccc23)NC1=O)N[C@@H](CO)Cc1ccccc1`, the cytotoxicity call is “inactive”.

Turning to `C[C@H](CO)N1C[C@H](C)[C@H](CN(C)C(=O)Nc2ccccc2)Oc2ccc(NC(=O)Nc3ccc(C(F)(F)F)cc3)cc2CC1=O`, the cytotoxicity call was “active”. The result for `C[C@@H]1CN([C@@H](C)CO)C(=O)c2c(c3ccccc3n2C)-c2ccccc2CO[C@@H]1CN(C)Cc1ccccc1` reads “inactive”; that for `Cc1ccc(S(=O)(=O)Nc2ccc3c(c2)CC(=O)N([C@H](C)CO)C[C@@H](C)[C@H](CN(C)S(=O)(=O)c2cn(C)cn2)O3)cc1`, “inactive”.

Consider `C[C@H]1CN([C@@H](C)CO)C(=O)Cc2cc(NC(=O)NC3CCCCC3)ccc2O[C@@H]1CN(C)Cc1ccc(Cl)c(Cl)c1`, for which the cytotoxicity call is “inactive”. `Cc1ccc(S(=O)(=O)Nc2cccc3c2O[C@@H](CN(C)Cc2ccc(-c4ccccc4)cc2)[C@H](C)CN([C@H](C)CO)C3=O)cc1`: the cytotoxicity call was “inactive”. For the molecule `CO[C@H]1CN(C)C(=O)c2ccc(NS(C)(=O)=O)cc2OC[C@@H](C)N(C(=O)C2CCOCC2)C[C@@H]1C`, the cytotoxicity call was “inactive”. Consider `COc1ccccc1CNC(=O)C[C@H]1C[C@@H]2c3cc(NC(=O)NC4CCCC4)ccc3O[C@@H]2[C@H](CO)O1`, for which the cytotoxicity call is “inactive”. The result for `C[C@@H]1CCCCO[C@H](CN(C)C(=O)Nc2cccc3ccccc23)[C@@H](C)CN([C@@H](C)CO)C(=O)c2cc(NC(=O)c3ccncc3)ccc2O1` reads “active”. Take `NC(=O)c1ccc[n+](C2OC(COP(=O)([O-])OP(=O)(O)OCC3OC(n4cnc5c(N)ncnc54)C(O)C3O)C(O)C2O)c1` (stereo not given): the cytotoxicity call is “inactive”. The result for `O=S1(=O)CC[C@H](N[C@H]2CCS(=O)(=O)C2)C1` reads “inactive”.

Consider `CCC(=O)N1CCC(C(=O)O)CC1`, for which the cytotoxicity call was “inactive”. Under `O=c1[nH]ncn1-c1ccccc1` stands “inactive”. On to `C[C@@H]1CN([C@H](C)CO)C(=O)c2cc(NC(=O)Nc3ccc(C(F)(F)F)cc3)ccc2O[C@@H]1CN(C)Cc1ccc(Oc2ccccc2)cc1`, for which the cytotoxicity call is “active”. The result for `COc1ccc(NC(=O)Nc2cccc3c2O[C@@H](CN(C)CC2CCCCC2)[C@H](C)CN([C@H](C)CO)C3=O)cc1` reads “inactive”. Turning to `C[C@@H]1CN([C@@H](C)CO)S(=O)(=O)c2ccc(C#Cc3cccnc3)cc2O[C@@H]1CN(C)C(=O)Nc1ccc2c(c1)OCO2`, the cytotoxicity call was “inactive”.

Take `NCc1ccc2c(c1)CCO2`: the cytotoxicity call was “inactive”. With `COc1ccc(CN2C[C@@H](C)[C@H](OC)CN(C)C(=O)c3ccc(NC(=O)c4nc5ccccc5s4)cc3OC[C@@H]2C)cc1`, the cytotoxicity call is “inactive”. Under `COc1ccc(NC(=O)N(C)C[C@H]2Oc3ccc(NS(=O)(=O)c4cn(C)cn4)cc3CC(=O)N([C@H](C)CO)C[C@@H]2C)cc1` stands “inactive”. Take `C[C@H]1CN([C@@H](C)CO)C(=O)c2cc(NC(=O)CCN3CCOCC3)ccc2O[C@@H]1CN(C)S(=O)(=O)c1cn(C)cn1`: the cytotoxicity call is “inactive”. For the molecule `C[C@@H]1CCCCO[C@H](CN(C)S(=O)(=O)c2ccccc2)[C@H](C)CN([C@@H](C)CO)C(=O)c2cc(NC(=O)Nc3ccc(F)cc3)ccc2O1`, the cytotoxicity call was “active”. Under `C[C@@H]1CN([C@H](C)CO)C(=O)c2cc(-c3ccncc3)cnc2O[C@@H]1CN(C)S(=O)(=O)c1ccc(F)cc1` stands “inactive”; under `COc1ccc(S(=O)(=O)Nc2ccc3c(c2)C(=O)N([C@H](C)CO)C[C@@H](C)[C@H](CN(C)Cc2ccccc2)OCCCC[C@H](C)O3)cc1`, “inactive”. The result for `CN(C)CC(=O)N[C@H]1CC[C@@H](CC(=O)NCCN2CCCCC2)O[C@@H]1CO` reads “inactive”; that for `C[C@H](CO)N1C[C@H](C)[C@@H](CN(C)C(=O)Nc2cccc(Cl)c2Cl)OCc2ccccc2-c2ccccc2C1=O`, “inactive”. Under `C[C@@H]1CN([C@@H](C)CO)C(=O)c2cc(NC(=O)CCC(F)(F)F)ccc2O[C@@H]1CN(C)C(=O)Nc1cccc2ccccc12` stands “inactive”; under `C[C@@H]1CCCCO[C@@H](CN(C)CC2CCCCC2)[C@H](C)CN([C@@H](C)CO)C(=O)c2cc(NC(=O)Nc3ccccc3)ccc2O1`, “inactive”; under `C[C@H](CO)N1C[C@H](C)[C@H](CN(C)C(=O)c2cccnc2)Oc2cc(C#CC3(O)CCCC3)ccc2S1(=O)=O`, “inactive”. Turning to `C[C@H](CO)N1C[C@H](C)[C@@H](CN(C)S(=O)(=O)c2ccccc2)Oc2ncc(-c3cccc(C(=O)N(C)C)c3)cc2C1=O`, the cytotoxicity call was “inactive”.

On to `C[C@@H]1CCCCO[C@@H](CN(C)C(=O)Nc2ccccc2)[C@@H](C)CN([C@@H](C)CO)C(=O)c2cc(NC(=O)Nc3ccc(C(F)(F)F)cc3)ccc2O1`, for which the cytotoxicity call is “active”. The result for `C[C@H](CO)N1C[C@H](C)[C@H](CN(C)S(=O)(=O)c2cccs2)Oc2c(NC(=O)c3ccncc3)cccc2C1=O` reads “inactive”; that for `C[C@@H]1CCCCO[C@@H](CN(C)Cc2ccccc2)[C@H](C)CN([C@H](C)CO)C(=O)c2cc(NC(=O)c3ccccc3)ccc2O1`, “inactive”. The result for `C[C@@H]1CCCCO[C@@H](CN(C)C(=O)NC2CCCCC2)[C@H](C)CN([C@@H](C)CO)C(=O)c2cc(NC(=O)c3ccccc3)ccc2O1` reads “inactive”; that for `C=c1ccccc1=C1NN=C(CN2CCCC2)O1`, “inactive”.
